# MITF TRPM1 HTS: increases MITF-driven TRPM1 promoter luciferase signal | SK-MEL-5 TRPM1-promoter luciferase, 24 h; % of positive control, neutral wells = 0 | activation, % at 12.5 µM | 300,000 tested, 0.75% active;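 active means mean activation of at least 80% with every replicate also reaching 80%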;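 further: 0% = neutral control wells and 100% = parthenolide positive control wells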
# EBV LMP1 NFkB: inhibitors of Epstein-Barr LMP1-induced NF-kappaB reporter. 350,000 tested, 0.69% active. AID 504558. LMP1-induced NF-kappaB luciferase reporter cells, luminescence. inhibition, % at 12.5 µM; in the data active means inhibition above about 41%;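 further: 0% = neutral control wells and 100% = reference inhibitor control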
# LGR2 antag: Drosophila LGR2 receptor signaling inhibition. HEK293 LGR2, CRE-luciferase, bursicon-stimulated, 4 h. inhibition, % at 9.99 µM. 380,000 tested, 0.35% active. AID 720647;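 active means drop in luminescence signal, shown as inhibition above about 50% in the replicate tests, limit read from the data, passing the limit was not always enough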;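 further: agonist challenge used bursicon conditioned medium at about half maximal strength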
# TRPM1 prom inh: reduces MITF-dependent TRPM1 promoter luciferase signal; SK-MEL-5 TRPM1 promoter luciferase, 24 h; inhibition, % at 12.5 µM; 330,000 tested, 0.83% active; AID 488899;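 active means mean inhibition across replicates of 60% or more, whatever share of single replicates reaches that level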
# TWEAK Fn14 block: TWEAK-Fn14 signaling inhibition; 360,000 tested, 2% active; TWEAK-stimulated Fn14 reporter cells, luciferase luminescence, 8 h; inhibition, % at 10 µM; in the data active means inhibition above about 50%
# TROY NFkB inh: TROY signaling inhibition. Q293 LMP1-TROYcd NF-kB luciferase reporter, 4 h. inhibition, % at 10 µM. 360,000 tested, 0.98% active. AID 1347056;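 active means compounds whose plate-normalised and pattern-corrected inhibition of the luciferase reporter signal at the single screening dose is 50% or more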
# Active calls of the source: *; . = not tested or not shown. Only some compounds are listed: those with a hit (about 3% of all), similar ones and a draw of the others.
SMILES,MITF TRPM1 HTS,EBV LMP1 NFkB,LGR2 antag,TRPM1 prom inh,TWEAK Fn14 block,TROY NFkB inh
c1ccc(N2CC3CCc4ccccc4C3=N2)cc1 (stereo unspecified),.,-53,.,-2,-26,-35
Cc1ccc(NC(=O)c2ccc3c(c2)OCCO3)cc1C,-7,29,77*,7,85*,47
CO[C@@H]1CN(C)C(=O)c2ccc(NC(=O)C3CC3)cc2OC[C@H](C)N(Cc2ccccc2)C[C@H]1C,.,.,20,.,.,.
Cc1ccc(OCC(=O)Nc2ccc3c(c2)OCO3)c(C)c1,89*,-15,-78,-87,-15,-52
Cc1ccc(S(=O)(=O)Nc2ccc(Cl)cc2)cc1NC(=O)Cn1cnc2c1c(=O)n(C)c(=O)n2C,-11,-3,-7,9,89*,43
Cc1ccc(/C(N)=N/OC(=O)c2cccs2)cc1,17,-32,26,-15,42,-26
C[C@@H]1CCCCO[C@@H](CN(C)C)[C@H](C)CN([C@H](C)CO)C(=O)c2cc(NC(=O)c3ccncc3)ccc2O1,.,.,-1,.,.,.
Cc1ccc2oc(C(F)(F)C(F)F)cc(=O)c2c1,-13,-1,-19,-4,13,3
O=C(Nc1ccc2oc(-c3ccccc3F)nc2c1)c1ccc2c(c1)OCCO2,13,1,.,-13,72*,60*
COc1cc(N2C(=O)C=CC2=O)ccc1N1C(=O)C=CC1=O,-73,49*,.,74*,-14,11
Cn1cc(CNC(=O)c2ccc3nc(Cc4ccccc4F)oc3c2)cn1,84*,-12,-21,-83,-71,-51
Cc1ccc2c(c1)S/C(=C\c1cccc[n+]1C)N2CCO,-9,2,0,9,10,25
COc1ccccc1-c1cc(NC=O)c2ncc(-c3cccc(C(F)(F)F)c3)n2c1,.,.,1,.,1,12
O=C(C[C@@H]1CC[C@@H](NC(=O)c2ccc(F)cc2)[C@H](CO)O1)NCc1ccncn1,.,.,2,.,.,.
CC1CCCN(c2ccc3nc4ccccc4c(=O)n3n2)C1 (stereo unspecified),-16,24,62*,20,37,66*
CCC(=O)N1C[C@@H](C)[C@@H](OC)CN(C)C(=O)c2ccc(NC(=O)C3CCOCC3)cc2OC[C@H]1C,.,.,-5,.,.,.
Cc1[nH]c2ccccc2c1/C=N/Nc1nc2ccccc2[nH]1,.,-26,100*,-105,95*,57*
Cc1ccc(C)c(NC(=S)NC(NC(=O)Cc2cccc3ccccc23)C(Cl)(Cl)Cl)c1 (stereo unspecified),-79,-73,.,77*,33,25
CO[C@@H]1CN(C)C(=O)c2cc(NC(=O)C3CC3)ccc2OC[C@@H](C)N(Cc2ccccc2)C[C@@H]1C,.,.,-2,.,.,.
Oc1c(N=NC(=S)Nc2ccccc2F)c2ccccc2n1Cc1ccccc1F,-17,48*,31,18,13,18
CCOC(=O)c1cc(C(=O)OCC)cc(-n2cc(O)c(C(=O)OCC)n2)c1,-14,0,15,13,-14,-7
O=C(NC1CCCCC1)N1CC2(C1)[C@H](c1ccccc1)[C@@H](CO)N2CC1CC1,.,.,0,.,.,.
C[C@@H]1CCCCO[C@H](CN(C)Cc2ccc3c(c2)OCO3)[C@@H](C)CN([C@H](C)CO)C(=O)c2cc(NC(=O)Nc3ccccc3)ccc2O1,.,.,12,.,.,.
O=C(Nc1ccccc1-c1ccccc1NC(=O)c1ccco1)c1ccco1,-8,-2,.,7,66*,.
N#Cc1cc(NC(=O)c2ccc(Cl)cc2)ccc1Sc1ccccc1,.,.,4,.,64*,50*
SMILES,MITF TRPM1 HTS,EBV LMP1 NFkB,LGR2 antag,TRPM1 prom inh,TWEAK Fn14 block,TROY NFkB inh
CCCNC(=O)N1CCC2(CC1)CN(C(=O)NC1CCCC1)[C@@H](CO)c1[nH]c3cc(OC)ccc3c12,.,.,14,.,.,.
Cn1cc(C(=O)CCl)c2ccccc21,-83,-2,-3,83*,32,0
N=c1c(C(=O)NCCc2ccccc2)cc2c(=O)n3ccccc3nc2n1Cc1ccco1,15,-11,13,-13,75*,29
CCC(=O)N1CC(=O)N2[C@@H](CO)[C@H](c3ccc(-c4ccncc4)cc3)[C@@H]2C1,.,.,5,.,.,.
Cc1ccc(OC(F)F)c(NC(=O)Nc2cccc(C(F)(F)F)c2)c1,-3,6,30,5,75*,40
CNC[C@H]1Oc2c(NC(=O)C3CCCCC3)cccc2C(=O)N([C@@H](C)CO)C[C@H]1C,.,.,-15,.,.,.
C[C@H]1CN([C@@H](C)CO)S(=O)(=O)c2ccc(-c3ccc(C(=O)N(C)C)cc3)cc2O[C@H]1CN(C)C(=O)C1CCCCC1,.,.,-19,.,.,.
CCC(=O)N1CC2(CN(Cc3ccccc3Cl)C2)c2c([nH]c3cc(OC)ccc23)[C@H]1CO,.,.,-13,.,.,.
Cc1ccc(-c2nc(N/N=C/c3ccncc3)c3ccccc3n2)cc1,6,2,.,-6,76*,43
CC(=O)Nc1ccc(OCCCNC(=O)c2c(-c3ccccc3)noc2C)cc1,.,58*,-5,10,4,2
COc1cccc(-c2cccc(-c3nc(C(=O)O)cc4c3[C@@H](CCO)N(S(=O)C(C)(C)C)C4)c2)c1 (stereo partly specified),.,.,7,.,.,.
Cc1ccc(S(=O)(=O)Nc2cccc3cccnc23)cc1,-84,-8,.,83*,107*,79*
O=C(CN1CCOCC1)N[C@H]1CC[C@@H](CCNC(=O)C2CCCC2)O[C@@H]1CO,.,.,22,.,.,.
CCCc1cc(=O)c2c(O)ccc(OC)c2o1,5,55*,5,-3,10,16
Cc1ccc(S(=O)(=O)N[C@@H]2CC[C@@H](CCNS(=O)(=O)Cc3ccccc3)O[C@H]2CO)cc1,.,.,-9,.,.,.
Cc1ccc(Nc2nc3nonc3[nH]c2=O)cc1C,21,-14,.,-11,21,-26
COc1cccc2cc(CC(=O)c3ccc(C)cc3C)c(=O)oc12,90*,-6,-100,-83,-8,-57
CN(C)c1ccc2c(c1)[C@H]1C[C@H](CC(=O)NCc3cccc(F)c3)O[C@@H](CO)[C@H]1O2,.,.,-5,.,.,.
O=C(O)Cn1cc(/C=c2/sc3nc4ccccc4n3c2=O)c2ccccc21,60,-49,-148,-68,-24,35
Cc1ccc(C(=O)O/N=C(\N)c2ccccn2)c(Cl)c1,.,83*,103*,.,105*,86*
COc1ccc(Cl)cc1NC(=O)c1cc(-c2ccccc2O)n[nH]1,1,-4,-1,-1,1,10
Cn1cccc1-c1cc(C(=O)N/N=C/c2ccccc2Cl)[nH]n1,86*,6,-83,-95,5,-16
C[C@@H]1CCCCO[C@@H](CN(C)C(=O)Nc2ccc3c(c2)OCO3)[C@H](C)CN([C@H](C)CO)C(=O)c2cc(NC(=O)CCC(F)(F)F)ccc2O1,.,.,3,.,.,.
CCOC(=O)CCC(=O)Nc1ccc(S(=O)(=O)N2CCc3ccccc32)cc1,-12,-2,-7,16,-2,1

# Screening data deposited in PubChem by several laboratories.
